Screening results as filed in PubChem BioAssay.
USP10 inh = inhibitors of human USP10 deubiquitinase; Ubiquitin carboxyl-terminal hydrolase 10 (Homo sapiens), Q14694; purified USP10, Ub-rhodamine fluorescence, 60 min; inhibition, % at 20 µM; 47,000 tested, 1.1% active; AID 1645856, 2021
UCHL1 inh = inhibitors of human UCHL1 deubiquitinase; Ubiquitin carboxyl-terminal hydrolase isozyme L1 (Homo sapiens), P09936; purified UCHL1, Ub-rhodamine cleavage fluorescence; inhibition, % at 20 µM; 47,000 tested, 0.2% active; AID 1645859, 2021
USP8 inh = inhibitors of human USP8 deubiquitinase; inhibition, % at 20 µM; Ubiquitin carboxyl-terminal hydrolase 8 (Homo sapiens), P40818; 47,000 tested, 4.2% active; purified USP8, Ub-rhodamine cleavage fluorescence, 30 min
USP7 block = inhibitors of human USP7 deubiquitinase | Ubiquitin carboxyl-terminal hydrolase 7 (Homo sapiens), Q93009 | purified USP7, Ub-rhodamine cleavage fluorescence | inhibition, % at 20 µM | 47,000 tested, 0.3% active | AID 1645854, 2021
* hit, by the source's call. Only some compounds are listed: those with a hit (about 4.6% of all), similar ones and a draw of the others. Rule as the data show it: active = inhibition above about 30%; inactive = the rest.

SMILES	USP10 inh	UCHL1 inh	USP8 inh	USP7 block
Cc1noc(-c2ccnc(-n3ncc(C(=O)NC4CCCCCC4)c3C)c2)n1	0	0	4	4
Cc1cc(=O)n(CC(=O)Nc2ccc3c(c2)OCCO3)c2c1c(C)nn2-c1ccccc1	2	0	-5	4
CN1[C@@H](CCC(=O)N2CCC(O)CC2)CNC(=O)[C@@H]2[C@H]1CCN2Cc1ccc(F)cc1	-4	10	38*	-2
COCCCN1CCS(=O)(=O)c2c(Cl)c(F)nc(Oc3ccccc3)c21	0	1	35*	-142
COc1ccc(OC)c(NC(=O)c2cc3c(OC)cccc3[nH]2)c1	-7	4	-8	-10
O=C(Nc1ccc(NS(=O)(=O)c2cccc(C(=O)N3CCCc4ccccc43)c2)cc1)c1ccccc1	11	7	4	8
Cc1ccc(-c2cc(C(=O)OCC(=O)NC(C)c3ccccc3)c3ccccc3n2)cc1 (configuration not stated)	0	-4	-3	8
COc1ccc(-n2c(=O)c3ccc(C(=O)NCCc4ccccc4)cc3n(CC(=O)NCCC3=CCCCC3)c2=O)cc1	55*	1	8	17
O=C(O)c1cc(/C=C/c2ccc([N+](=O)[O-])cc2)nc2ccccc12	-2	-3	-47	0
Cc1ccc(S(=O)(=O)Nc2nc(-c3ccc4c(c3)NC(=O)C(C)O4)c(C)s2)cc1 (configuration not stated)	41*	4	50*	13
Cc1ccc(CNC(=O)c2cc3occc3c(Nc3ccccc3)n2)cc1	-1	-4	57*	-6
COc1cc(CO)cc2c1C(=O)c1c(O)cc(O)cc1C2=O	3	3	5	5
COCCCN1CCS(=O)(=O)c2c(Cl)c(F)nc(Oc3ccccc3F)c21	13	18	95*	-146
Cc1c(CNCc2ccccc2F)c(C(=O)O)c(C)n1-c1ccccc1	-3	3	12	1
Cc1nc(Nc2ccc(Cl)cn2)sc1C(=O)NC1CCCC1	1	-1	31*	4
O=C1CC(C(=O)Nc2ccccc2F)n2c(nc3ccccc32)N1 (configuration not stated)	20	3	39*	13
CCN(C=C1NC(=O)c2ccccc2N1)CC(=O)Nc1ccc(Cl)c(C(F)(F)F)c1	-3	6	30*	-11
c1ccc(-c2cc(CC3(NC4CCOCC4)COC3)no2)nc1	2	0	4	-7
COc1ccc(-c2nc3n(n2)C(CC(=O)Nc2cccc4ccccc24)C(=O)N3)cc1 (configuration not stated)	41*	1	51*	7
Cc1cccc(NC(=O)c2cc(-c3ccc(C)c(C)c3O)n[nH]2)c1	26	6	81*	16
O=C(Nc1ccc2nc(CCc3ccccc3)[nH]c2c1)c1ccncc1	-3	1	0	6
O=C(NCc1ccc2c(c1)OCO2)c1c(O)c2cnn(Cc3ccccc3)c2[nH]c1=O	12	0	57*	8
O=C(Cn1c(=O)c2ccccc2n(CC(=O)Nc2ccc(F)c(Cl)c2)c1=O)NCc1ccco1	15	3	44*	7
O=C(NCc1ccc(-c2nc3ncccc3o2)cc1)c1ccccc1	9	4	32*	8
O=C(Nc1cc(Cl)ccc1NCc1ccccc1)c1cc(=O)[nH]c2ccccc12	-3	-2	44*	0
SMILES	USP10 inh	UCHL1 inh	USP8 inh	USP7 block
CCOc1ccc(NC(=O)Cn2c(=O)n(CCC(=O)NCc3ccccc3OC)c(=O)c3ccccc32)cc1	34*	1	32*	12
O=C(Cn1c(=O)n(Cc2ccc3c(c2)OCO3)c(=O)c2ncccc21)c1ccc(Cl)cc1	8	1	73*	2
O=C(COc1ccccc1F)Nc1ccc2c(c1)CN(C(=O)c1ccco1)CC2	7	6	7	-17
CS(=O)(=O)c1ccc2nc(N(Cc3cccnc3)C(=O)c3ccc4ccccc4c3)sc2c1	7	6	63*	7
Cn1c(=O)c(C(=O)CN2CCN(c3ccc(O)cc3)CC2)c(N)n(Cc2ccccc2)c1=O	-1	4	67*	5
Cc1c(C#N)c2ccccc2n1CC(=O)NCc1ccc2c(c1)OCO2	25	2	60*	4
